In the library only some 7.3% were active in any assay of this set; here they are far more common.
KinaseGlo FLuc – Counterscreen for Luciferase (Kinase-Glo TM) Inhibition | Luciferin 4-monooxygenase (Photuris pensylvanica), Q27757 | Kinase-Glo luciferase, ATP luminescence, 8 min | Potency, µM (top dose mostly 38.3 µM), for inactives: at the top dose activity change, negative = inhibition, usual class: inhibitors | hit rate 0.28% among 200,000; note: % is set by controls: 0 for no effect and ±100 for the full control effect; nearly all actives have a fitted effect of over 60% in size
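Luminescence was the read-out, taken after 8-minute incubation at ambient temperature. Luciferase turned over luciferin with 10 uM ATP in imidazole pH 7.2 buffer containing KCl, MgCl2, Tween 20 and BSA.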
ELG1 genotoxic – qHTS screen for small molecules that induce genotoxicity in human embryonic kidney (HEK293T) cells expressing luciferase-tagged ELG1. HEK293T ELG1-luciferase reporter, luminescence, 16 h. hit rate 1.3% among 330,000. Potency, µM (highest dose often 46 µM), without a hit: top-dose activity change, positive = activation, hits mostly activators. AID 504466, 2011; note: % of control where 0% means no effect; nearly all actives have a fitted effect of over 60% in size
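HEK293T cells expressing luciferase-tagged ELG1 were exposed to compound or DMSO vehicle for 16 hr at 37 °C and 5% CO2. Luciferase activity was then measured with ONE-Glo after 30 min at room temperature.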
FLuc modulator – qHTS profiling assay for firefly luciferase inhibitor/activator using purifed enzyme and Km concentrations of substrates (counterscreen for miR-21 project). Luciferin 4-monooxygenase (Photinus pyralis), P08659. purified FLuc, Km substrates, luminescence inhibition. Potency, µM (titrated, usually from 57.5 µM), without a hit: at the highest dose activity change, negative = inhibition, hits mostly inhibitors. hit rate 6.9% among 360,000;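 note: plate controls were vehicle for no effect and reference inhibitor for full effect; nearly all actives have a fitted effect of over 55% in size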
Target sequence (P08659 whole entry, looked up): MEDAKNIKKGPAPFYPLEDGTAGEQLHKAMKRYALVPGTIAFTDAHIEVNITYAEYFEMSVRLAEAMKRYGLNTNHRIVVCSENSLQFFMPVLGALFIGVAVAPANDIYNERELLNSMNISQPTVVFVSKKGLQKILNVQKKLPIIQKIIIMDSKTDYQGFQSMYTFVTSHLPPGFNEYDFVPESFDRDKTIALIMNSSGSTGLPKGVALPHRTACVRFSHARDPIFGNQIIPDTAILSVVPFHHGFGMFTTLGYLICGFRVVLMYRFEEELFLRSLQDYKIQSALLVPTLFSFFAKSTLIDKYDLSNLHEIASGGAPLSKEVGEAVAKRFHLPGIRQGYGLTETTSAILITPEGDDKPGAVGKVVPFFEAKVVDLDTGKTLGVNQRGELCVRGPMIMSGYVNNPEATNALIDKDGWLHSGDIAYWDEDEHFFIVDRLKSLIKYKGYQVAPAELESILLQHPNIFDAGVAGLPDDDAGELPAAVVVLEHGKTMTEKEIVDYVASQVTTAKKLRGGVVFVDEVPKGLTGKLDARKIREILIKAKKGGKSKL
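Biochemical qHTS of compounds, final roughly 60 µM downward over six points, against 10 nM purified firefly luciferase using Km concentrations of substrates (10 uM D-luciferin, 10 uM ATP) in Tris acetate pH 7.5 buffer; luminescence output.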
NPC1 promoter act – qHTS Assay for NPC1 Promoter Activators; Huh7 NPC1 promoter luciferase reporter, 24 h; Potency, µM (series often up to 9.22 µM), for the others: top-dose activation, usual class: activators; hit rate 2.4% among 320,000; AID 485313, 2010; note: % of control where 0% means no effect; nearly all actives have a fitted effect of over 60% in size
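Luminescence from an NPC1 promoter-driven luciferase reporter in stably transfected Huh7 cells was measured after 24 h compound treatment at 37 °C, followed by 10 min ambient incubation with luciferase detection reagent.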
Rab9 prom act – qHTS Assay for Rab9 Promoter Activators. Huh7 Rab9 promoter-luciferase reporter, luminescence, 24 h. hit rate 2.8% among 320,000. Potency, µM (doses to about 9.22 µM), for inactives: at the top dose activation, negative = inhibition, usual class: activators; note: % of control where 0% means no effect; nearly all actives have a fitted effect of over 60% in size
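Quantitative HTS format; Huh7 Rab9-luciferase reporter cells (1500/well) receive compound 2 h post-plating, incubate 24 h at 37 °C, then get luciferase reagent for 10 min before luminescence reading.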
SMN2 splice enh – qHTS Assay for Enhancers of SMN2 Splice Variant Expression; hit rate 2.8% among 210,000; AID 1458, 2008; Potency, µM (top dose mostly 46.1 µM), for inactives: at the top dose activity change, positive = activation, most hits filed as activators; HEK293 SMN2-luciferase splicing reporter, luminescence, 30-36 h; note: % of control where 0% means no effect; nearly all actives have a fitted effect of over 55% in size
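qHTS luciferase splicing reporter: luminescence rises when SMN2 exon 7 is included in transfected HEK293 cells. Compound exposure lasted 30-36 h at 37C, with 4.5 mM final sodium butyrate as control, followed by a ONE-Glo read.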
* hit, by the source's call; ? = inconclusive; / = no result shown; [ ] = dose if it differs, or a comment. Calls come from the whole dose curve; as a rule, active = well fitted curve in the direction sought with a large enough effect; inconclusive = small, poorly fitted or top-dose-only effect, or another doubt; inactive = no such curve, though single readings can be large; an effect the other way counts as inactive or inconclusive. Potency is the fitted concentration of half-maximal effect.

SMILES	KinaseGlo FLuc	ELG1 genotoxic	FLuc modulator	NPC1 promoter act	Rab9 prom act	SMN2 splice enh
Cc1ccnc(NC(=O)/C=C/c2cccs2)c1	-17.4%	?	3.01µM*	0.631µM*	0.631µM*	3.98µM*
CC(=O)N1CCC2(CC1)CN(c1cccc(-c3ccccc3)c1)C2	-2.9%	/	/	/	/	-19.7%
CC1CCN(C(=O)c2cc(-c3ccco3)on2)CC1	/	16.4µM*	13.5µM*	1.78µM*	2.82µM*	/
Cc1ccc(C(=O)N/C(=C\c2ccc(-c3cc(Cl)ccc3Cl)o2)C(=O)NCc2cccnc2)cc1	-0.6%	4.8%	19µM*	?	?	8.3%
O=C(CCS(=O)(=O)c1cccc2nonc12)Nc1c(F)cccc1F	/	/	-5.6%	/	/	-6.4%
O=C(CN1C(=O)c2ccccc2S1(=O)=O)Nc1ccccn1	/	0.3%	0.1%	2.0%	-2.7%	/
COC(=O)C(NC(C)=O)(Nc1ccc(Br)cc1)C(=O)OC	0.5%	0.0%	-0.5%	-0.1%	0.9%	-4.4%
CNC(=S)N/N=C/c1ccc(-c2cccc(C(=O)O)c2)o1	/	?	6.75µM*	2.24µM*	2.82µM*	/
CCn1cc(CN2CCCC(C(=O)c3ccc(-c4ccccc4)cc3)C2)cn1 (stereo unspecified)	-1.7%	-0.7%	-0.1%	-8.0%	0.4%	/
CC(C)(C)c1ccc(C(=O)Oc2ccc3c(c2)OCC3=O)cc1	0.0%	8.4%	2.69µM*	-0.2%	-5.0%	5.0%
Cc1cc(OC(=O)c2ccco2)c(Sc2ccccc2[N+](=O)[O-])c(=O)o1	4.4%	-0.5%	-2.0%	-5.0%	-3.6%	11.3%
Cc1ccccc1-c1noc(-c2ccc(N3CCCC3)c([N+](=O)[O-])c2)n1	/	/	13.5µM*	/	/	/
O=C(Nc1ccc2c(c1)CCC2)c1ccc(F)c(S(=O)(=O)N2CCOCC2)c1	-4.2%	6.1%	?	28.0%	?	-8.6%[1.84 µM]
CC(=O)Nc1ccc2oc(-c3ccccc3)nc2c1	-4.9%	?	7.57µM*	1.26µM*	2.51µM*	10µM*
COc1ccc(Nc2ncnc3c2oc2ccccc23)cc1	6.9%	8.91µM*	9.53µM*	2.51µM*	1.26µM*	11.2µM*
c1ccc(-c2ncc(-c3ccn[nH]3)s2)cc1	-24.5%	?	3.38µM*	1.41µM*	0.562µM*	2.82µM*
COc1ccc(Nc2nc3ccccc3c(=O)s2)c(OC)c1	-0.5%	1.6%	3.9%	-0.3%	3.4%	5.9%
CC(C)c1ccc(OCC(=O)Nc2cccc(C(=O)Nc3ccccc3C(=O)O)c2)cc1	-0.8%	1.7%	21.3µM*	0.3%	-3.8%	14.0%
CC(=O)N1c2ccc(N=Cc3cc(Br)cc(Br)c3O)cc2CC1C (stereo unspecified)	/	2.2%	9.53µM*	-3.1%	1.2%	/
COc1ccccc1OC(C)C(=O)Nc1cccc(-c2nc3ccccc3s2)c1 (stereo unspecified)	/	/	10.7µM*	/	/	/
O=C(COC(=O)/C=C/c1cccc(Br)c1)NCCC1=CCCCC1	-1.7%	-1.0%	-0.3%	-0.4%	5.6%	-13.8%
O=C(NCCO)c1ccc2c3n(nc2c1)-c1ccc(Cl)cc1CO3	/	?	6.01µM*	2µM*	3.55µM*	/
O=c1cc(-c2ccccc2)oc2cccc(O)c12	3.0%	/	/	/	/	?
COc1ccc(NC(=O)c2cc(F)cc(F)c2)cc1Cl	-7.5%	?	?	?	?	?
Cc1ccc(Nc2nc(-c3sc(C)nc3C)cs2)cc1	/	17.7%	12µM*	-17.7%	0.0%	/
Cc1nc(NC(=O)c2ccc(Br)o2)sc1C	?	17.0%	7.57µM*	?	?	?
Cc1ccc(NC(=O)CSCc2cc(=O)n3nc(C4CC4)sc3n2)cc1	/	3.3%	-0.3%	0.1%	-4.8%	/

Screening results (PubChem BioAssay)
